About 83,000 compounds went through this panel and 20% of them were active in at least one assay; those are over-represented in the sample as a whole.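 Compound tested at a single concentration for 48 hours in 96-well plates; a percent growth value below 10 was scored as active.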 Unmarked numbers belong to inactive results. Calls of active or inactive are those of the source.
Legend:
Assay in all cases: NCI-60 one-dose screen, 48 h (100 = growth as untreated, 0 = no growth, -100 = all killed)
Settings in all cases: 10 µM unless noted
HCT-15 colon = system: HCT-15 colon
HT29 colon = system: HT29 colon
SNB-75 CNS = system: SNB-75 CNS
SNB-19 CNS = system: SNB-19 CNS
U251 CNS = system: U251 CNS
PC-3 prostate = system: PC-3 prostate
SK-MEL-5 melanoma = system: SK-MEL-5 melanoma
LOX IMVI melanoma = system: LOX IMVI melanoma
SK-MEL-28 melanoma = system: SK-MEL-28 melanoma
UACC-62 melanoma = system: UACC-62 melanoma

Structure (SMILES)	growth (HCT-15 colon)	growth (HT29 colon)	growth (SNB-75 CNS)	growth (SNB-19 CNS)	growth (U251 CNS)	growth (PC-3 prostate)	growth (SK-MEL-5 melanoma)	growth (LOX IMVI melanoma)	growth (SK-MEL-28 melanoma)	growth (UACC-62 melanoma)
C[C@]12CC[C@@H]3c4ccc(O)cc4CC[C@H]3[C@@H]1C[C@H](O)C2	44.4%	94.1%	84.2%	66.2%	63.3%	80%	64.9%	63.4%	84.3%	
Nc1c(C(=O)c2ccccc2)sc2nc(-c3cc4ccccc4o3)cc(-c3ccc(Cl)cc3)c12	86.4%	106%	92.3%	111%	90%	87.5%	97.8%	86.5%	120%	
Cc1nc2sc(C(=O)Nc3cccc4ccccc34)c(N)c2cc1C(C)O (stereo not given)	14.4%	4.82% (active)	29%	34%	25.4%	30.7%	8.93% (active)	26.9%	66.9%	
NC(=O)CN1C(=O)c2ccccc2C1=O	100%	102%	86.4%	98.4%	103%	99.5%	99.2%	103%	106%	
CC(/C=C/c1ccccc1)=N/NC(=O)c1ccncc1	100%	108%	97.7%	102%	98.3%	92.5%	100%	99.5%	118%	
CC(C)(C)c1nn(-c2ccccc2)c2c1COCN2Cc1ccc(Cl)cc1	96%	65.7%	95.1%	92.4%	90.3%	63.6%	82.2%	85%	100%	
COc1ccc(/C(=N\O)c2cc(C)c(OC)c(C)c2)cc1O	16.3%	-8.4% (active)	38.4%	29.8%	22.1%	37.6%	-7.18% (active)	24.2%	55.4%	
COc1ccc(-c2cs/c(=N\N=C\c3ccc(O)cc3O)n2/N=C/c2ccc(O)cc2O)cc1	-53.1% (active)	-29% (active)	29.7%	5.62% (active)	-35.8% (active)	-67.3% (active)	-38.6% (active)	-36% (active)	-22.9% (active)	
CN1CCN(S(=O)(=O)O[C@@H]2C(=O)N(c3cc4c5ccccc5ccc4c4ccccc34)[C@H]2c2ccc(F)cn2)CC1	84.8%	82%	74.6%	85%	78.6%	63.9%	88.7%	84.5%	113%	
COC(=O)c1cc2c3c(cc(O)c2[nH]1)N(C(=O)C1Cc2cc(OC)c(OC)c(OC)c2N1)CC3CCl (stereo not given)	1.13% (active)	-7.58% (active)	-32.9% (active)	-52% (active)	-54.9% (active)	-17.1% (active)	-94.6% (active)	-94.2% (active)	-6.29% (active)	
Cc1cnc(-c2ccc(-c3ccc(NC(=O)Nc4c(F)cc(F)cc4F)cc3F)c3c2C(=O)NC3)[nH]1	49.4%	27%	17.3%	41.9%		39.7%	38.5%	32.9%	39.1%	0.806% (active)
CCOC(=O)C1=C(C)n2nc(CC#N)c(C#N)c2NC1c1ccc(Cl)cc1 (stereo not given)	97.1%	111%	86.1%	106%	107%	91.3%	98.3%	94.7%	101%	
COc1cc2c(cc1OC)C(Sc1ccc(Cl)cc1)c1c(nc(N)c(C#N)c1N)O2 (stereo not given)	-66.2% (active)	-61.9% (active)	-17.4% (active)	22.1%	-62.5% (active)	5.11% (active)	12.5%	-88.9% (active)	-3.09% (active)	-23.8% (active)
COc1ccc(C(=O)c2cc(F)c(F)c(OC)c2F)cc1OC(=O)CCl	26.4%	94.8%	42.9%	39.1%	31.3%	38.4%	29%	34.7%	57.9%	31.7%
CNCc1cccc2c1OCCOCCOCCN(CCN1CCOCC1)S(=O)(=O)c1ccc(cc1)-c1cnc(N)c(n1)C(=O)N2	74.8%	24.5%	16.7%	76.3%	53.8%	50.1%	76.6%	28.4%	76.3%	
O=C1[C@@H](OS(=O)(=O)CC(F)(F)F)[C@H](c2ccc(F)cn2)N1c1cc2c3ccccc3ccc2c2ccccc12	61.9%	64.1%	83.4%	77.9%	69.2%	62.8%	67.2%	70.3%	79.7%	58.3%
CCO/C=N/S(=O)(=O)c1cc2c(cc1Cl)NC=NS2(=O)=O	107%	97.4%	106%	103%	95.4%	92.3%	102%	98.4%	120%	
O=c1c2ccccc2oc2ccc(OCCCCCCN3CCCCCC3)cc12	7.65% (active)	8.09% (active)	88.7%	58.3%	38.9%	34%	-36.7% (active)	19.1%	38.5%	
COc1ccc2nc(-c3ccc(OC)c(OC)c3)cc(-c3nnc(SCC(=O)Nc4ccc(C(C)=O)cc4)o3)c2c1	100%	105%	91.6%	101%	97.7%	95%	94.1%	102%	113%	
O=C(Nc1nc(-c2ccccc2)cs1)c1cc(-c2ccc(Br)cc2)nc2ccccc12	33%	39.8%	85.1%	79.2%	42%	28.9%	54.8%	42.7%	68.3%	50.5%
CCCCc1ccc(N=Nc2ccc(OCC[N+](C)(C)C)cc2)cc1	61%	26.3%	15.4%	1.8% (active)	-51.1% (active)	24.2%	89.4%	33.6%	88.9%	
CC1CCCN(CCCCCOc2ccc3oc4ccc(Cl)cc4c(=O)c3c2)C1 (stereo not given)	2.05% (active)	4.5% (active)	82.5%	86.4%	68.2%	79.8%	-14.3% (active)	10.9%	79.9%	
COc1ccccc1C(=O)/C=C/c1cc2cccc(OC)c2[nH]c1=O	-12.5% (active)	-39.1% (active)	34.3%	-4.63% (active)	-55.7% (active)	31.1%	-39.2% (active)	-63.5% (active)	2.94% (active)	
Cc1nc2sc(C(=O)Nc3ccccc3Cl)c(N)c2cc1C(C)O (stereo not given)	61.4%	34.3%	72.8%	83.2%	66.5%	83.5%	80.7%	74.5%	84.7%	68.2%
Cc1cc(C)c(NC(=O)c2sc3nc4c(cc3c2N)CCCCCC4)c(C)c1	41.1%	19%	57.6%	49.1%	35.3%	47.9%	57.1%	58.7%	75.2%	
C#C[C@@]1(O)[C@@H](CO)O[C@@H](n2cc(Cl)c3c(N)ncnc32)[C@@H]1O	1.65% (active)	5.79% (active)	-42.4% (active)	2.86% (active)	-6.87% (active)	-17.3% (active)	-61% (active)	-72.5% (active)	42.6%	
COC(=O)/C=C/c1cc(OC)c2c(c1)[C@@H](C(=O)OC)[C@H](c1ccc(OC)c(OC)c1)O2	32.2%	11%	-3.43% (active)	35%		32.9%	9.73% (active)	51.1%	63.4%	33.6%
Oc1c(CCl)cc(Cl)cc1Cc1cc(Cl)cc(Cc2cc(Cl)cc(CCl)c2O)c1O	12.8%	56.9%	56.8%	27.6%		17.9%	-1.94% (active)	47.7%	30%	4.56% (active)
CC(=O)OC[C@]12CC[C@@H](c3cn(Cc4ccc(Cn5cc([C@@H]6CC[C@]7(COC(C)=O)CC[C@]8(C)[C@H](CC[C@@H]9[C@@]%10(C)CC[C@H](OC(C)=O)C(C)(C)[C@@H]%10CC[C@]98C)[C@@H]67)nn5)cc4)nn3)[C@@H]1[C@H]1CC[C@@H]3[C@@]4(C)CC[C@H](OC(C)=O)C(C)(C)[C@@H]4CC[C@@]3(C)[C@]1(C)CC2	102%	97.2%	105%	96.7%		104%	105%	97.3%	99.8%	

From PubChem BioAssay (NCI)
